The target in test [1] is CCAAT/enhancer-binding protein beta (Homo sapiens) (UniProt P17676). As to the kind of experiment: ATG_C_EBP_CIS: Attagene CIS-FACTORIAL HepG2 Assay for human CCAAT/Enhancer Binding Protein (C/EBP) beta (AID 2282927). The following applies: HepG2 Attagene cis-factorial transcription factor reporter; actives raise or lower the signal. A digest of the protocol:
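HepG2 transiently transfected with multiplexed reporter units under cis-regulatory promoters reporting endogenous C/EBPb activity. After 24 h exposure, reporter mRNA assayed by RT-PCR, fluorescent labelling, HpaI digestion and capillary electrophoresis; bidirectional fitting versus DMSO.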

Test [2] in a line: ATG_DR4_LXR_CIS: Attagene CIS-FACTORIAL HepG2 Assay for human Liver X Receptor (LXR), DR4 submotif (AID 2282929). As to conditions: HepG2 Attagene DR4 cis-reporter, mRNA transcription; actives raise or lower the signal. A digest of the protocol:
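Endogenous factor activity at a DR4 cis-element is read as reporter mRNA in transiently transfected HepG2 cells. Exposure lasts 24 h; transcripts are amplified, fluorescently labelled and sized by capillary electrophoresis, with DMSO as baseline.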

Test [3] deals with Aryl hydrocarbon receptor (Homo sapiens) (UniProt P35869). As to the kind of experiment: ATG_Ahr_CIS: Attagene CIS-FACTORIAL HepG2 Assay for human Aryl Hydrocarbon Receptor (Ahr) (AID 2282930). As to conditions: HepG2 AhR cis-factorial reporter transcription; actives raise or lower the signal. A digest of the protocol: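 HepG2 cells transiently transfected with cis-element-driven multiplexed reporter units; endogenous AhR activity read as reporter mRNA 24 h after dosing, via RT-PCR, 6-FAM labelling, HpaI digestion and capillary electrophoresis. Bidirectional fit relative to DMSO.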
Sequence of Aryl hydrocarbon receptor (Homo sapiens) (P35869 whole entry, looked up): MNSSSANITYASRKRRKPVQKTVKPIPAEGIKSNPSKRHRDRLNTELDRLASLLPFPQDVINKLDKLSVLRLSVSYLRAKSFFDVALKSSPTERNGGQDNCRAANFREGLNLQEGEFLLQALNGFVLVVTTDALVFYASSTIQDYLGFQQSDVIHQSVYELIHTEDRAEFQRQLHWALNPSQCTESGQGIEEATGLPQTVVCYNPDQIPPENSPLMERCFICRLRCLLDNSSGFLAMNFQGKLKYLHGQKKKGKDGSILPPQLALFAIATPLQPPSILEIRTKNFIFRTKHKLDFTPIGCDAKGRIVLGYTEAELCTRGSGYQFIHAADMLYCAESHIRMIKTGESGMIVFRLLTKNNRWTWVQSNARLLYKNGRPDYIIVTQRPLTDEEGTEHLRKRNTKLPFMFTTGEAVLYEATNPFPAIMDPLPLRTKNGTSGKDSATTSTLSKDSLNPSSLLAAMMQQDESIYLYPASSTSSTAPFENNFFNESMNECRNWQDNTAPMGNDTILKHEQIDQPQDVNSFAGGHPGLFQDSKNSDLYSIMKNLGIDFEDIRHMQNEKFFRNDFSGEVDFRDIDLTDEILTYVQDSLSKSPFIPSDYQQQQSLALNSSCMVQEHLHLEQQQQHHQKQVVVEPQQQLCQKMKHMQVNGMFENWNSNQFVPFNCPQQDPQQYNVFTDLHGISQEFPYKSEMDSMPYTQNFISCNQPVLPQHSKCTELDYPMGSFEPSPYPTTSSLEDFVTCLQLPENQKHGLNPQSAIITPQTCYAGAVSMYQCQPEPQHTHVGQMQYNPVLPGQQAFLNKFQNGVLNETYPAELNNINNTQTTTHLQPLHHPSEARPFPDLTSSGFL

Test [4] in a line: ATG_AP_1_CIS: Attagene CIS-FACTORIAL HepG2 Assay for human Activator Protein 1 (AP-1) (AID 2282931). As to conditions: HepG2 Attagene cis-factorial AP-1 reporter mRNA; actives raise or lower the signal. Put shortly:
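Fluorescence of labelled PCR fragments separated by capillary electrophoresis gives reporter mRNA levels. HepG2 with transfected cis-regulated reporter units, 24 h exposure; DMSO serves as baseline for bidirectional curve fits.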

Test [5] in a line: ATG_AP_2_CIS: Attagene CIS-FACTORIAL HepG2 Assay for human Activator Protein 2 (AP-2) (AID 2282932). The following applies: HepG2 AP-2 cis-reporter, Attagene transcription factor profiling; actives raise or lower the signal. Put shortly:
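HepG2 cells transiently transfected with cis-element reporter units and exposed for 24 h. Reporter mRNA measured by RT-PCR, FAM labelling, HpaI digestion and capillary electrophoresis. Changes in either direction fitted relative to DMSO.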

Test [6] is described as follows: ATG_BRE_CIS: Attagene CIS-FACTORIAL HepG2 Assay for human Bone Morphogenetic Protein (BMP) Response Element (BRE) (AID 2282933). The following applies: HepG2 BMP response element reporter, Attagene transcription factor profiling; actives raise or lower the signal. Put shortly:
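Endogenous transcription factor activity at a BMP response element was monitored in transfected HepG2 cells 24 h after dosing. Fluorescent RT-PCR products were resolved by capillary electrophoresis, and activity was fitted in both directions versus DMSO.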

In test [7] the target is Retinoic acid receptor alpha (Homo sapiens) (UniProt P10276). As to the kind of experiment: ATG_DR5_RAR_CIS: Attagene CIS-FACTORIAL HepG2 Assay for human Retinoic Acid Receptor Alpha (RARE), DR5 submotif (AID 2282934). The following applies: HepG2 Attagene cis-factorial RARE DR5 reporter, mRNA; actives raise or lower the signal. A digest of the protocol: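 HepG2 cells transiently transfected with multiplexed reporter units; DR5 cis-element drives reporter through endogenous transcription factors. After 24 h dosing, reporter mRNA quantified by RT-PCR, fluorescent labeling, HpaI digestion and capillary electrophoresis; bidirectional fitting versus DMSO.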
Sequence of Retinoic acid receptor alpha (Homo sapiens) (P10276 whole entry, looked up): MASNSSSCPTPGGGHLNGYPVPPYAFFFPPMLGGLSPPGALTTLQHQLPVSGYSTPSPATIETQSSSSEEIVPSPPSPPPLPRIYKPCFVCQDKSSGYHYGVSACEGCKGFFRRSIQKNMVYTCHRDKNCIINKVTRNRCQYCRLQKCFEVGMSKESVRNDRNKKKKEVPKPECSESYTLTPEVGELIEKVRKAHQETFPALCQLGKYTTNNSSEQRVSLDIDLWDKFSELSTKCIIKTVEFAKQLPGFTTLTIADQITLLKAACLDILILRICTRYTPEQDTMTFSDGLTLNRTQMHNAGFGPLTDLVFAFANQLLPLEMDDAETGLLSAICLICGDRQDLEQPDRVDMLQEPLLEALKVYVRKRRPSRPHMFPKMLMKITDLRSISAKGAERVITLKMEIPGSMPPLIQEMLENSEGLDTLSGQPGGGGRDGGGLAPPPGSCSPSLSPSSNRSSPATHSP

Test [8] deals with Transcription factor E2F1 (Homo sapiens) (UniProt Q01094). The experiment in a line: ATG_E2F_CIS: Attagene CIS-FACTORIAL HepG2 Assay for human E2F Transcription Factor 1 (AID 2282935). The following applies: HepG2 Attagene cis-reporter, E2F reporter RNA transcripts; actives raise or lower the signal. A digest of the protocol: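 Endogenous E2F1 activity read through cis-promoter reporter units transfected into HepG2. After 24 h compound treatment, reporter mRNA measured by RT-PCR, HpaI digestion and capillary electrophoresis. Bidirectional fit versus DMSO.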
Sequence of Transcription factor E2F1 (Homo sapiens) (Q01094 whole entry, looked up): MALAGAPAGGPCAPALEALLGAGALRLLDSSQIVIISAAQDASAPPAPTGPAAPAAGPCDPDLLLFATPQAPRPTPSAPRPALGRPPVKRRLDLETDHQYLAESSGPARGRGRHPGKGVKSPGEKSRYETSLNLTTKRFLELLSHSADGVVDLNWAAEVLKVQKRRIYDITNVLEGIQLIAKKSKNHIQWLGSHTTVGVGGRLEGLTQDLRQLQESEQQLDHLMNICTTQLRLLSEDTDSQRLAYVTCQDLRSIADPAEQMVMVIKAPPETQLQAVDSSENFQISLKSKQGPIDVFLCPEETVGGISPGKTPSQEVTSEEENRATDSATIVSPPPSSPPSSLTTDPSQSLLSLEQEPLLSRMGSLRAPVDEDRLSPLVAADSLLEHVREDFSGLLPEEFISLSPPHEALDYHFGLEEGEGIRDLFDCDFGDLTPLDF

Test [9] can be described thus: ATG_M_61_CIS: Attagene CIS-FACTORIAL HepG2 Assay for M61 Transcription Factor (Internal Marker) (AID 2282937). The following applies: HepG2 Attagene CIS-FACTORIAL M61 internal marker reporter; actives raise or lower the signal. A digest of the protocol:
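This endpoint serves as an internal background control within a multiplexed HepG2 cis-reporter panel. Cells are exposed for 24 h; reporter mRNA is amplified, fluorescently labelled and sized by capillary electrophoresis, with DMSO as negative control.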

Test [10] is described as follows: ATG_M_19_CIS: Attagene CIS-FACTORIAL HepG2 Assay for M19 Transcription Factor (Internal Marker) (AID 2282939). As to conditions: HepG2 Attagene CIS-FACTORIAL M19 internal marker reporter; actives raise or lower the signal. A digest of the protocol: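 Background-control endpoint from a multiplexed HepG2 reporter panel. Cells carrying cis-regulated reporter constructs are treated 24 h, then reporter transcripts are amplified, fluorescently labelled and sized by capillary electrophoresis. DMSO defines baseline.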

The nature of test [11]: ATG_ERE_CIS: Attagene CIS-FACTORIAL HepG2 Assay for Estrogen Response Element (ERE) (AID 2282940). As to conditions: HepG2 ERE cis-reporter, Attagene RNA transcript; actives raise or lower the signal. A digest of the protocol: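 Cells used were human hepatoma HepG2, transfected with multiple reporter transcription units under cis-regulatory promoters. Reporter mRNA, read 24 h post-dosing via fluorescent RT-PCR products on capillary electrophoresis, was fitted bidirectionally relative to DMSO.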

The nature of test [12]: ATG_Ets_CIS: Attagene CIS-FACTORIAL HepG2 Assay for human Erythroblast Transformation Specific (ETS) (AID 2282941). The following applies: HepG2 ETS cis-reporter transcription, actives raise or lower the signal. Put shortly: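 HepG2 cells transfected with multiple cis-regulated reporter units measuring endogenous ETS-driven transcription, 24 h after dosing. Reporter mRNA quantified by RT-PCR with capillary electrophoresis; bidirectional fit relative to DMSO.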

Test [13] addresses Hepatocyte nuclear factor 3-beta (Homo sapiens) (UniProt Q9Y261). As to the kind of experiment: ATG_FoxA2_CIS: Attagene CIS-FACTORIAL HepG2 Assay for human Forkhead box A2 (FOXA2) (AID 2282942). As to conditions: HepG2 cis-reporter transcription factor activity, 24 h; actives raise or lower the signal. A digest of the protocol: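 Cells: HepG2, transient multiplex reporter transfection. Exposure 24 h. Detection: reporter-specific RT-PCR, fluorescent labelling, restriction digest, capillary electrophoresis. Analysis: bidirectional curve fit, DMSO as negative control.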

Test [14] can be described thus: ATG_FoxO_CIS: Attagene CIS-FACTORIAL HepG2 Assay for human Forkhead box O (FoxO) (AID 2282943). As to conditions: HepG2 Attagene cis-reporter, FoxO element, mRNA; actives raise or lower the signal. A digest of the protocol: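 HepG2 cells transiently transfected with cis-element-driven reporter units report endogenous FoxO activity. After 24 h chemical exposure, reporter mRNA quantified by RT-PCR, fluorescent labeling, HpaI digestion and capillary electrophoresis; bidirectional fit versus DMSO.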

Test [15] is described as follows: ATG_GATA_CIS: Attagene CIS-FACTORIAL HepG2 Assay for human GATA Binding Protein (AID 2282944). The following applies: HepG2 GATA cis-element reporter, Attagene multiplex mRNA; actives raise or lower the signal. Put shortly:
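Endogenous transcription factor activity was captured through cis-promoter-driven reporters in transfected HepG2 cells. After 24 h exposure, reporter transcripts were quantified by RT-PCR with fluorescent capillary electrophoresis, and responses fitted both directions against DMSO.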

Test [16] is described as follows: ATG_GLI_CIS: Attagene CIS-FACTORIAL HepG2 Assay for human Zinc Finger Protein GLI1 (AID 2282945). The following applies: HepG2, Attagene cis-factorial reporter mRNA, GLI element; actives raise or lower the signal. A digest of the protocol:
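Transiently transfected HepG2 cells report endogenous transcription factor activity via cis-element-driven reporter units. After 24 h compound exposure, reporter mRNA was measured by RT-PCR with capillary electrophoresis; bidirectional fitting against DMSO baseline.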

The nature of test [17]: ATG_CMV_CIS: Attagene CIS-FACTORIAL HepG2 Assay for human CMV (Internal Marker) (AID 2282928).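 Also: endpoint acts as a background internal control marker rather than a target.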 The following applies: HepG2 CMV promoter reporter, transcription factor profiling; actives raise or lower the signal. Put shortly:
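CMV internal-marker background readout in transiently transfected HepG2 cells bearing cis-regulated reporter units. Reporter mRNA is measured 24 h after dosing by RT-PCR and capillary electrophoresis, with bidirectional fitting against DMSO.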

The nature of test [18]: ATG_E_Box_CIS: Attagene CIS-FACTORIAL HepG2 Assay for human Enhancer Box (E-box) (AID 2282936). The following applies: HepG2 E-box cis-reporter transcription, actives raise or lower the signal. Put shortly:
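HepG2 cells transiently transfected with multiplexed cis-element reporter units, dosed 24 h; reporter mRNA quantified by RT-PCR, 6-FAM labelling, HpaI digestion and capillary electrophoresis. E-box (USF1) signal fitted bidirectionally vs DMSO.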

Test [19] in a line: ATG_EGR_CIS: Attagene CIS-FACTORIAL HepG2 Assay for human Early Growth Response 1 (EGR1) (AID 2282938). As to conditions: HepG2 Attagene CIS-FACTORIAL EGR reporter mRNA; actives raise or lower the signal. Put shortly:
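HepG2, transient MRTU transfection (cis promoters), 24 h compound. RNA → RT (oligo-dT) → PCR → 6-FAM labelling → HpaI cut → CE fluorescence. Bidirectional fit, DMSO baseline.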

Consider six molecules from PubChem BioAssay (EPA / NIEHS).

Calls of active or inactive are those of the source. The calls were made as follows: active = hit-call score of the fitted dose curve at least 0.9, where 1 is the maximum; inactive = score below 0.9.

Sequence of Hepatocyte nuclear factor 3-beta (Homo sapiens) (Q9Y261 whole entry, looked up): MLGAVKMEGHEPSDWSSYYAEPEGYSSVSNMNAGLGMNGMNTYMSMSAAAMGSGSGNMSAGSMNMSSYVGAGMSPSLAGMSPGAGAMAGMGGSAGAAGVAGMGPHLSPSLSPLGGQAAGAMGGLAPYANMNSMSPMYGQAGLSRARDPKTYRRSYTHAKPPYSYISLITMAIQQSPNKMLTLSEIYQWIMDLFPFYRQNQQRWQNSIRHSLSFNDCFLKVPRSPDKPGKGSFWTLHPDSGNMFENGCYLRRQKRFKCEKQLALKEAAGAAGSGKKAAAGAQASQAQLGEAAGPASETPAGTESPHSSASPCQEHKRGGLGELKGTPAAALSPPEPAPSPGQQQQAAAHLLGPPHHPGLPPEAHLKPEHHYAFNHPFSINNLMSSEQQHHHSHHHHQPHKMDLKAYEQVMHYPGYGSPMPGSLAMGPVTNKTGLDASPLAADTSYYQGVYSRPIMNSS
Sequence of CCAAT/enhancer-binding protein beta (Homo sapiens) (P17676 whole entry, looked up): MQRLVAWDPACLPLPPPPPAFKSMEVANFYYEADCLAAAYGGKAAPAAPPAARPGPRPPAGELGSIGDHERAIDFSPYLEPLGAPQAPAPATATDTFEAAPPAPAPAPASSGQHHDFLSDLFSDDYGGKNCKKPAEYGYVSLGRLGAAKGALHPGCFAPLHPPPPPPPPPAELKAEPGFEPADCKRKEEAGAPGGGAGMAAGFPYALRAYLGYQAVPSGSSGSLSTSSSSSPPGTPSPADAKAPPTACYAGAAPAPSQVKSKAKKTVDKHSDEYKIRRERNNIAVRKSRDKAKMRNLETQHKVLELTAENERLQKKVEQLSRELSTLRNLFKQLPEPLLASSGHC

For `Cn1c([N+](=O)[O-])cnc1COC(N)=O`, the outcome in test [1], in [2], in [3], in test [4], in test [5] and in test [6] was inactive. The call in test [7], in test [8], in test [9], in [10], in [11] and in [12] was inactive. Further, the result in test [13], in test [14], in test [15] and in test [16] was inactive.

Turning to `COc1ccc2nc(N)sc2c1`, the result in [1], in [17], in [2], in test [4], in test [5] and in test [6] was inactive. Moreover, the result in [7], in test [8], in test [18], in test [9], in test [19] and in test [10] was inactive. Besides, the outcome in test [11], in test [12], in test [14], in [15] and in test [16] was inactive. In addition, the AC50 (commonly the concentration at which the activity in the assay is half-maximal) in test [3] is 3.17 µM (active).

Regarding `O=C1CCCN1CCO`, the result in [1], in test [17], in test [2], in test [3], in [4] and in [5] was inactive. In addition, the molecule was classed as inactive in [6], in test [7], in test [8], in [9], in test [19] and in test [10]. Moreover, the molecule was classed as inactive in test [11], in test [14], in test [15] and in [16].

As for `Cc1ccc(N)c([N+](=O)[O-])c1`, the outcome in test [1], in [17], in test [2], in test [3], in [4] and in test [6] was inactive. Also, the outcome in test [7], in test [8], in test [18], in test [9], in [19] and in test [10] was inactive. The call in test [11], in test [12], in test [13], in test [14] and in test [16] was inactive.

On to `Nc1ccc(-c2ccc(F)cc2)cc1`, for which the outcome in [1], in test [2], in test [3], in test [4], in test [5] and in test [7] was inactive. Besides, the result in [8], in test [18], in test [9], in test [19], in test [10] and in test [12] was inactive. The molecule was classed as inactive in [13], in [15] and in test [16]. Further, the AC50 in test [11] is 18.2 µM (active).

On to `O=c1[nH]nc(-c2ccc([N+](=O)[O-])o2)o1`, for which the result in test [1], in test [17], in test [2], in [3], in test [7] and in [8] was inactive. Also, the outcome in test [18], in test [9], in test [19], in [10], in [11] and in test [12] was inactive. Further, the call in test [13], in [14], in test [15] and in [16] was inactive. Further, in [4], the concentration at half-maximal activity (AC50) is 87.6 µM (active).
